DT40 TDP1 CPT: DT40-hTDP1 cell growth loss with CPT | 420,000 tested, 12% active | Potency, µM (doses to about 46.2 µM), without a hit: top-dose activity change, negative = growth inhibition, most hits filed as inhibitors | AID 686979 | chicken DT40 Tdp1-/-;hTDP1 cells + 20 nM CPT, ATP luminescence, 48 h; also: potency is read from the fitted curve at half-maximal effect; % is scaled to controls: 0 for no effect and ±100 for the full control effect; nearly all actives have a fitted effect of over 55% in size
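Cell growth measured by CellTiter-Glo luminescence after a minimum 48 h, 37 C compound exposure with 20 nM CPT in Tdp1-knockout DT40 cells stably expressing hTDP1, seeded 400/well; qHTS titration format.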
IL-1B inflam inh: blocks inflammasome-driven IL-1 beta release; THP-1 LPS/ATP IL-1B secretion, AlphaLISA, 16 h; stronger effect = lower value; activity change, % at 57.5 µM; 360,000 tested, 4.7% active; AID 743279; in the data active = activity change below about -50%; inconclusive = mostly about -30% to -49%; also: % is scaled to controls: 0 for no effect and ±100 for the full control effect
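THP-1 cells pretreated 1 hr with compounds (up to 57.5 uM final), then stimulated with LPS (250 ng/mL final) plus ATP (1.25 mM final); secreted IL-1B measured by AlphaLISA after 16 hr, decreased signal indicating inhibition.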
DT40 TDP1 no CPT: qHTS for Inhibitors of human tyrosyl-DNA phosphodiesterase 1 (TDP1): qHTS in cells in absence of CPT | DT40 Tdp1-/- hTDP1 cells, no CPT, ATP luminescence, 48 h | Potency, µM (series often up to 46.2 µM), inactives show at the top dose activity change, negative = growth inhibition, most hits filed as inhibitors | 420,000 tested, 15% active | AID 686978, 2013; also: potency is read from the fitted curve at half-maximal effect; % is scaled to controls: 0 for no effect and ±100 for the full control effect; nearly all actives have a fitted effect of over 55% in size
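DT40 Tdp1-/-;hTDP1 cells, no CPT (DMSO vehicle only), 400 cells/well; compounds pin-transferred; ≥48 hr, 37 °C; CellTiter-Glo 30 min RT dark, luminescence read.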
HepG2 tox: HepG2 cytotoxicity, counter-screen for TGF-b inhibitors | HepG2 CAGA-GFP viability, ATP luminescence, 18 h | Potency, µM (highest dose often 46.1 µM), inactives show top-dose activity change, negative = cytotoxicity, actives largely listed as cytotoxic | 410,000 tested, 0.76% active | AID 588856; also: potency is read from the fitted curve at half-maximal effect
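CellTiter-Glo luminescence gave cytotoxicity after 18 hours at 37 degrees C. The cells were HepG2 CAGA-GFP in 1% FBS DMEM, stimulated with 500 pg/mL TGF-beta after compound addition. %Activity was normalised to no-cell wells (complete cell-killing) and DMSO (no toxicity), and curves were fitted and classified.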
TGFb SMAD3 inh: blocks TGF-b signaling; HepG2 CAGA-GFP TGF-b/SMAD3 reporter, GFP fluorescence, 18 h; TGF-beta stimulated, 500 pg/mL final; Potency, µM (doses to about 46.1 µM), for the others: at the top dose activity, negative = inhibition, actives largely listed as inhibitors; 410,000 tested, 1.2% active; also: potency is read from the fitted curve at half-maximal effect; % is scaled to controls: 0 for no effect and ±100 for the full control effect; nearly all actives have a fitted effect of over 65% in size
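Inhibition was scored as loss of TGF-beta-induced (500 pg/mL final, 18 hours, 37 degrees C) GFP in HEPG2 cells carrying a CAGA-GFP reporter, in DMEM with 1% FBS. Well GFP was summed per cell; Activity was normalised to unstimulated and stimulated DMSO wells, then concentration-response fitting.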
TDP1 block: inhibitors of human tyrosyl-DNA phosphodiesterase TDP1 | 350,000 tested, 0.28% active | Potency, µM (series often up to 130 µM), for the others: at the highest dose activity change, negative = inhibition, hits mostly inhibitors | Q9NUW8 | AID 485290 | recombinant TDP1, AlphaScreen DNA substrate cleavage; also: potency is read from the fitted curve at half-maximal effect; % is scaled to controls: 0 for no effect and ±100 for the full control effect; nearly all actives have a fitted effect of over 40% in size
Target sequence (Q9NUW8 whole entry, looked up): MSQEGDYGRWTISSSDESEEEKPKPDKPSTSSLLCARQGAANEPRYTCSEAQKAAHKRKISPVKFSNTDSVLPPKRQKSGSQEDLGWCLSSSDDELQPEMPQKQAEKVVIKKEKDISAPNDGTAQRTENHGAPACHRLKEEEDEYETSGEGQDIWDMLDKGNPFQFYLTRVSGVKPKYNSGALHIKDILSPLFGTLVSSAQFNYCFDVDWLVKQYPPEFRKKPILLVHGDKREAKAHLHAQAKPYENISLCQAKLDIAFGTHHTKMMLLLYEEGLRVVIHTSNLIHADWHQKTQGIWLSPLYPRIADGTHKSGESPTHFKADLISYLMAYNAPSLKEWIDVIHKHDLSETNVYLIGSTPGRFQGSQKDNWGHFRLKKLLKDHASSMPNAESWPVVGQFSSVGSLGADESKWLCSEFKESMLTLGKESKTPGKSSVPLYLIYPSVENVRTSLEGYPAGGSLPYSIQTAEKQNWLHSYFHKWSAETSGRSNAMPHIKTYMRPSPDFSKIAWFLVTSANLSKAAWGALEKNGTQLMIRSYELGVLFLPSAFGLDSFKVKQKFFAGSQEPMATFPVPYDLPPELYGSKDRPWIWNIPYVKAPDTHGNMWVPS
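Recombinant E. coli-expressed Tdp1 (1 nM) preincubated with compound 15 min at RT, then 5'-biotin/3'-phosphotyrosine-FITC DNA substrate (15 nM) added for 5 min. AlphaScreen beads (10 ug/ml) added, 10 min RT; tyrosine-FITC cleavage read as signal loss.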
Starred values were filed as active, the others as inactive; ! = not confirmed by another sample; [ ] = remark or other dose. Sampled rows, rich in hits. Any-hit rate of the full collection: about 19%. Unless noted, calls follow the shape of the dose curve; as a rule, active = well fitted curve in the direction sought with a large enough effect; inconclusive = small, poorly fitted or top-dose-only effect, or another doubt; inactive = no such curve, though single readings can be large; an effect the other way counts as inactive or inconclusive.

For CCc1nnc(NC(=O)c2nc(SCc3ccccc3C)ncc2Cl)s1 the results were DT40 TDP1 CPT -16%, DT40 TDP1 no CPT -10%, HepG2 tox -15%, TGFb SMAD3 inh -10% and TDP1 block 5%.
Screening O=S(=O)(/N=C(/Nc1ccc(Cl)c(S(=O)(=O)Nc2ccccc2Cl)c1)c1ccc(F)cc1)c1ccccc1 returned DT40 TDP1 CPT 3%, IL-1B inflam inh -75*!, DT40 TDP1 no CPT -7%, HepG2 tox 8%, TGFb SMAD3 inh inconclusive and TDP1 block 5%.
`CN(C)c1ccnc2sc3c(=O)n(-c4ccccc4)cnc3c12` gave DT40 TDP1 CPT inconclusive, IL-1B inflam inh 0, DT40 TDP1 no CPT -25%, HepG2 tox 5%, TGFb SMAD3 inh -1% and TDP1 block 0%.
For N#CC1=C(N)OC2=C(CC/C2=C\c2ccccc2Cl)C1c1ccccc1Cl (stereo not drawn) the results were DT40 TDP1 CPT inconclusive, IL-1B inflam inh -68*, DT40 TDP1 no CPT 21µM*, HepG2 tox -28%, TGFb SMAD3 inh 11µM* and TDP1 block 3%.
O=C(CSc1nnnn1-c1cccc2ccccc12)Nc1ccc(C(=O)O)cc1 was read as DT40 TDP1 CPT 17%, IL-1B inflam inh 24, DT40 TDP1 no CPT 2%, HepG2 tox -23% and TGFb SMAD3 inh 0%.
For CC(C)C[C@@H](CN1CCCC1CN1C(=S)NC[C@@H]1Cc1ccccc1)N1C[C@H](Cc2ccccc2)N(CC2CCCCCC2)C1=S (stereo partly drawn) the results were DT40 TDP1 CPT 10µM*, IL-1B inflam inh 42 and DT40 TDP1 no CPT inconclusive.
Screening CCc1nc(SCC(=O)N2c3ccccc3CC2C)c2c(C)c(C)sc2n1 (stereo not drawn) returned DT40 TDP1 CPT 9.2µM*, IL-1B inflam inh inconclusive, DT40 TDP1 no CPT 10µM*, HepG2 tox -14%, TGFb SMAD3 inh inconclusive and TDP1 block 1%.
CC12CCC(c3c1nc1ccccc1[n+]3[O-])C2(C)C (stereo not drawn) was read as DT40 TDP1 CPT inconclusive, IL-1B inflam inh 3, DT40 TDP1 no CPT 18µM*, HepG2 tox -5%, TGFb SMAD3 inh 0% and TDP1 block 3%.
For Cc1oc(=O)c(NC(=O)c2ccccc2)cc1C(=O)c1ccccc1 the results were DT40 TDP1 CPT inconclusive, IL-1B inflam inh 1, DT40 TDP1 no CPT inconclusive, HepG2 tox -91%, TGFb SMAD3 inh inconclusive and TDP1 block 1%.
Screening Cc1ccc(-n2[nH]c(C)c(C=Nc3ccc(C)cn3)c2=O)cc1 returned DT40 TDP1 CPT 9.2µM*, IL-1B inflam inh 20, DT40 TDP1 no CPT 16µM*, HepG2 tox 4µM*, TGFb SMAD3 inh -19% and TDP1 block 5%.
For CSc1ncccc1C(=O)NCCN1Cc2ccccc2OC(c2ccccc2F)C1 (stereo not drawn) the results were DT40 TDP1 CPT 12%[9.04 µM] and DT40 TDP1 no CPT inconclusive.
`CCc1cccc(C)c1NS(=O)(=O)c1cc2[nH]c(=O)c(=O)[nH]c2cc1C` gave DT40 TDP1 CPT 4%, DT40 TDP1 no CPT -21%, HepG2 tox 6%, TGFb SMAD3 inh 6% and TDP1 block -9%.
`COc1ccc(C(=O)Nc2ccc(OCC(=O)N3CCOCC3)cc2)c(OC)c1OC` gave DT40 TDP1 CPT 7%, IL-1B inflam inh 10, DT40 TDP1 no CPT -8%, HepG2 tox 7%, TGFb SMAD3 inh 13% and TDP1 block 4%.
`Cc1cccc(NC(=O)CCS(=O)(=O)c2cccc3nonc23)c1C` gave DT40 TDP1 CPT inconclusive, IL-1B inflam inh -6, DT40 TDP1 no CPT inconclusive, HepG2 tox -14%, TGFb SMAD3 inh -9% and TDP1 block 5%.
CCc1c(C)nc2ncnn2c1Nc1ccc(C)c(C)c1 was read as DT40 TDP1 CPT 23µM*, IL-1B inflam inh 7, DT40 TDP1 no CPT inconclusive, HepG2 tox -9%, TGFb SMAD3 inh 13% and TDP1 block -2%.
`CC(=O)c1ccc(NC(=O)CN2C(=O)CCC2=O)cc1` gave DT40 TDP1 CPT 19%, IL-1B inflam inh -1, DT40 TDP1 no CPT -4%, HepG2 tox -4%, TGFb SMAD3 inh -24% and TDP1 block 5%.
Screening COc1ccc(C2c3c(ncn(CCCO)c3=N)Oc3ccc4ccccc4c32)cc1OC (stereo not drawn) returned DT40 TDP1 CPT 15µM*, IL-1B inflam inh -100*, DT40 TDP1 no CPT 18µM*, HepG2 tox -63% and TGFb SMAD3 inh inconclusive.
`O=C(CSc1cn(CCNC(=O)c2c(F)cccc2F)c2ccccc12)Nc1ccc(F)cc1` gave DT40 TDP1 CPT inconclusive, DT40 TDP1 no CPT 16µM*, HepG2 tox -40%, TGFb SMAD3 inh inconclusive and TDP1 block 5%.
`CCc1ccccc1N(C1=NCCCS1)S(=O)(=O)c1ccc(C(C)(C)C)cc1` gave DT40 TDP1 CPT inconclusive, IL-1B inflam inh -4, DT40 TDP1 no CPT inconclusive, HepG2 tox -9%, TGFb SMAD3 inh -7% and TDP1 block 2%.
COc1ccc2nccc(/C=C/c3ccc(N(C)C)cc3)c2c1 was read as DT40 TDP1 CPT inconclusive, DT40 TDP1 no CPT 11µM*, HepG2 tox -34% and TGFb SMAD3 inh -16%.
COC(=O)c1scc(-c2ccc(C)cc2)c1S(=O)(=O)Nc1cc(Cl)ccc1C was read as DT40 TDP1 CPT inconclusive, DT40 TDP1 no CPT inconclusive, HepG2 tox -37%, TGFb SMAD3 inh inconclusive and TDP1 block 10%.
For CCCc1nc2c3ccccc3ccn2c1Cc1ccc(OC)cc1C the results were DT40 TDP1 CPT 18µM*, IL-1B inflam inh -12, DT40 TDP1 no CPT inconclusive, HepG2 tox -15% and TGFb SMAD3 inh inconclusive.
Screening CCCCCC(=O)N1CC2(CC(c3cccc(NC(=O)[C@@H]4CCC(=O)N4)c3)=NO2)C[C@@H]1C(N)=O (stereo partly drawn) returned DT40 TDP1 CPT 3%, IL-1B inflam inh 11, DT40 TDP1 no CPT -19%, HepG2 tox 0%, TGFb SMAD3 inh -4% and TDP1 block 4%.
Screening COc1ccc(OCCSc2nc3ccccc3c(=O)[nH]2)cc1 returned DT40 TDP1 CPT inconclusive, IL-1B inflam inh -2, DT40 TDP1 no CPT inconclusive, HepG2 tox -13%, TGFb SMAD3 inh 4% and TDP1 block 5%.
